Experimental data as given in publication PMC7862700, “An all-to-all approach to the identification of sequence-specific readers for epigenetic DNA modifications on cytosine”.

Columns and labels:
Assay in all cases: DAPPL (digital affinity profiling via proximity ligation, sequencing); 10 mM Tris-HCl pH 7.5, 50 mM NaCl, 1 mM DTT, 4% glycerol, room temperature, 30 min; GST-TFs on glutathione beads, 16-mer random dsDNA library, 0.1% formaldehyde crosslink after washing; high values mean tight binding
[1] = target: T1, FEV (Homo sapiens, UniProt Q99581 1-238); conditions: protein: recombinant; tags: N-terminal GST; dsDNA, one strand shown
T1 sequence: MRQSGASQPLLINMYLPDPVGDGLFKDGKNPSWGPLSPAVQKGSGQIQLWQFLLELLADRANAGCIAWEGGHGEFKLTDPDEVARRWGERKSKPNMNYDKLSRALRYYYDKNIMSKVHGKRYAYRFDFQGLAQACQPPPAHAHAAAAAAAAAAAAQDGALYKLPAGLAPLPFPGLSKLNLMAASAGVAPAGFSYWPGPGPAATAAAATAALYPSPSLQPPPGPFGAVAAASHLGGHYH
In short: (§1)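 Yeast served to express human transcription factors as GST fusions, which were then captured on glutathione beads and labelled with DNA barcodes. Pooled with a tag-only sample, they were incubated with 200 nmole of a 16-mer random double-stranded DNA library for 30 min at room temperature in Tris/NaCl/DTT/glycerol buffer, washed, crosslinked with 0.1% formaldehyde, ligated by proximity, amplified by PCR and sequenced. Dividing each hexamer's read frequency for a factor by its frequency for the tag-only sample gives the binding signal.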

[2] = target: ETV5 (Homo sapiens, UniProt P41161 1-510); conditions: protein: recombinant; tags: N-terminal GST; dsDNA, one strand shown
Chain of ETV5 (P41161 whole entry): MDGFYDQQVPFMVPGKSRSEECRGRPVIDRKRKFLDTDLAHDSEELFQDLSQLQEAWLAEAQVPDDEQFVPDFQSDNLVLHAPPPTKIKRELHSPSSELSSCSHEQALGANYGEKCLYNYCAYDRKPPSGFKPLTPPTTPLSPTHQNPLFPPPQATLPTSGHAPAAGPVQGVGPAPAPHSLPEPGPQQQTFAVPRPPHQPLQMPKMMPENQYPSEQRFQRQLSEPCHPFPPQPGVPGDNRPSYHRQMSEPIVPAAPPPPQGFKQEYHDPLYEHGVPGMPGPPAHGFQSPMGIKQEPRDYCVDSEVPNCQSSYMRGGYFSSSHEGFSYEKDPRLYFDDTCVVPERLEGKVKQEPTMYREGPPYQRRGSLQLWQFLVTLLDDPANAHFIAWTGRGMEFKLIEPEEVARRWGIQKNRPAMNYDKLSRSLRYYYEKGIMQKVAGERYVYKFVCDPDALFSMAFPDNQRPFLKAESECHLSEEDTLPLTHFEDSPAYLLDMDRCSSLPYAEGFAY
In short: as §1

[3] = target: HSF1 (Homo sapiens, UniProt Q00613 1-529); conditions: protein: recombinant; tags: N-terminal GST; chain copies: 3; dsDNA, one strand shown
Chain of HSF1 (Q00613 whole entry): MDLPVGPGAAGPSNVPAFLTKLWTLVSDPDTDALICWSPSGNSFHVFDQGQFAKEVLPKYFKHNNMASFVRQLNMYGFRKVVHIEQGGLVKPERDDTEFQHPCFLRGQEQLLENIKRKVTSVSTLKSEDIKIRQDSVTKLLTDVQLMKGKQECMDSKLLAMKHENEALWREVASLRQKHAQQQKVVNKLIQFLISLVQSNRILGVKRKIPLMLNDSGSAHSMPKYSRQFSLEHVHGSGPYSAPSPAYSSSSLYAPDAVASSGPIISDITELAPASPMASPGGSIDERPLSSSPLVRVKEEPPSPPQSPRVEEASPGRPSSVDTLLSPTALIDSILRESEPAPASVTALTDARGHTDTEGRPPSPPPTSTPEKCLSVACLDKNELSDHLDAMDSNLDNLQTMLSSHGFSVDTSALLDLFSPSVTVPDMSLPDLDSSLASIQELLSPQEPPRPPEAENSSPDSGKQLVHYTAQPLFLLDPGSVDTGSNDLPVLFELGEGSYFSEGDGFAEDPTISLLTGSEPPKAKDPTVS
In short: as §1

[4] = target: T2, SPIC (Homo sapiens, UniProt Q8N5J4 1-248); conditions: protein: recombinant; tags: N-terminal GST; dsDNA, one strand shown
T2 sequence: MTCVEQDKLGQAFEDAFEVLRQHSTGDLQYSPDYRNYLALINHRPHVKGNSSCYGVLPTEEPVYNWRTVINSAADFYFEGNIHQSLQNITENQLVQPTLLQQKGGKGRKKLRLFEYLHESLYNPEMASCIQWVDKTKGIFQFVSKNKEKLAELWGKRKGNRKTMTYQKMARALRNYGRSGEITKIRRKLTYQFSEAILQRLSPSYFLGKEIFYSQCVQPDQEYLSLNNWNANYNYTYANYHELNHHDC
In short: as §1

[5] = target: ELF4 (Homo sapiens, UniProt Q99607 1-663); conditions: protein: recombinant; tags: N-terminal GST; dsDNA, one strand shown
Chain of ELF4 (Q99607 whole entry): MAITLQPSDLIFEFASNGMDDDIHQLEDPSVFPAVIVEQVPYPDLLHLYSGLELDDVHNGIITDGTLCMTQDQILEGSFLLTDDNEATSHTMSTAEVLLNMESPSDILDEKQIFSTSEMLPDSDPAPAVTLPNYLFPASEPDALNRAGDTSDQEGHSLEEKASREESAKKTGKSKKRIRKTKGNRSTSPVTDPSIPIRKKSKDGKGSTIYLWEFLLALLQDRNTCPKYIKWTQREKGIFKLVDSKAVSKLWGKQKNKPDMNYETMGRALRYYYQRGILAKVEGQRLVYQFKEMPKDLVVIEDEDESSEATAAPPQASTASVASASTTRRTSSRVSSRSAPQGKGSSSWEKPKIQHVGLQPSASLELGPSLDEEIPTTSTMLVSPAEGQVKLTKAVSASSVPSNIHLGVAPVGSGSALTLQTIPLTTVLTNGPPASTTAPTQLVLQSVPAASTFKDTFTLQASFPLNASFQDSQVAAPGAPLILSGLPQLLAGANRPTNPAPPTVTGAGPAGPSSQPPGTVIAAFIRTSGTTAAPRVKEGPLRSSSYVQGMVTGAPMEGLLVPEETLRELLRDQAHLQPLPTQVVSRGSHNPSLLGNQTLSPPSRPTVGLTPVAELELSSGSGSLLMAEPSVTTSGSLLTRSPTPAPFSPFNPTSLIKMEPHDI
In short: as §1

[6] = target: T3, ELK4 (Homo sapiens, UniProt P28324-2 1-405); conditions: protein: recombinant; tags: N-terminal GST; dsDNA, one strand shown
T3 sequence: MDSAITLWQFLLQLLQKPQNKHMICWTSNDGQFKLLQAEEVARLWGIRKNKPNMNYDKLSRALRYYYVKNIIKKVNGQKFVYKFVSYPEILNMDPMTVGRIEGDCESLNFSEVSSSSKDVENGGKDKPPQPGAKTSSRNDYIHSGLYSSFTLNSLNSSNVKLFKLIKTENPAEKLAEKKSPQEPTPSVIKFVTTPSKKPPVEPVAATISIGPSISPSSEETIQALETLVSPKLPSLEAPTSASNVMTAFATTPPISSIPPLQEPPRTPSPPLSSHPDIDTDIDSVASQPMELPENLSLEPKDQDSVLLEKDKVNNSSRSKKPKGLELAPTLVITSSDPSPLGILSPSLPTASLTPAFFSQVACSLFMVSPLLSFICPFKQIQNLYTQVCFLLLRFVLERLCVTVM
In short: as §1

[7] = target: T4, ETV2 (Homo sapiens, UniProt O00321 1-342); conditions: protein: recombinant; tags: N-terminal GST; dsDNA, one strand shown
T4 sequence: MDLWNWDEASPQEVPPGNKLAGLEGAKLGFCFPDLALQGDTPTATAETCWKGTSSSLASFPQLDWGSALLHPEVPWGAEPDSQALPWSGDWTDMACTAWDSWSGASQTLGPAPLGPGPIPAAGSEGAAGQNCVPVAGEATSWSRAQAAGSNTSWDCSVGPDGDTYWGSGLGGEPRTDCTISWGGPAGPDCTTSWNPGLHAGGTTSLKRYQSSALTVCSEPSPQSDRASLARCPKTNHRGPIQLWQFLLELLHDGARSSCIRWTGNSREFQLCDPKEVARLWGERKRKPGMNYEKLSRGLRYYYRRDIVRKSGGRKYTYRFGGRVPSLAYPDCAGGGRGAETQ
In short: as §1

[8] = target: T5, ELF3 (Homo sapiens, UniProt P78545 1-371); conditions: protein: recombinant; tags: N-terminal GST; dsDNA, one strand shown
T5 sequence: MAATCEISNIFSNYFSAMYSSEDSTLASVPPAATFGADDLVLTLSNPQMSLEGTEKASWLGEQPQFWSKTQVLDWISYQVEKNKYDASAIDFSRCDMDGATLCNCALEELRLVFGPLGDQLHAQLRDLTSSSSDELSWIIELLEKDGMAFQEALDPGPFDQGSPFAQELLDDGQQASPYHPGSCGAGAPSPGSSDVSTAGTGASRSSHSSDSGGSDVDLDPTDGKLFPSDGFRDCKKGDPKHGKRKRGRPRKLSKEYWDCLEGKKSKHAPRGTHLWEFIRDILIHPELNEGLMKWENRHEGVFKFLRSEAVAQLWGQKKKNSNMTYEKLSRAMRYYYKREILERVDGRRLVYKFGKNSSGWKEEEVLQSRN
In short: as §1

[9] = target: CRX (Homo sapiens, UniProt O43186 1-299); conditions: protein: recombinant; tags: N-terminal GST; dsDNA, one strand shown
Chain of CRX (O43186 whole entry): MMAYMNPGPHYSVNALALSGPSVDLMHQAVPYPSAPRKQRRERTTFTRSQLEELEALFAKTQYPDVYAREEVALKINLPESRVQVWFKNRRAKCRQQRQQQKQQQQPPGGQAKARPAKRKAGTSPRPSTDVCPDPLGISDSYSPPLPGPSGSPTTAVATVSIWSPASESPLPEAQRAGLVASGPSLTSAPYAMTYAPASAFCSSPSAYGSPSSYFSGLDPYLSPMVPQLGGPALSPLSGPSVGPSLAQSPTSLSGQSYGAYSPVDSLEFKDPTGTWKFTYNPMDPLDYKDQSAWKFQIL
In short: as §1

[10] = target: ETV1 (Homo sapiens, UniProt P50549 1-477); conditions: protein: recombinant; tags: N-terminal GST; dsDNA, one strand shown
Chain of ETV1 (P50549 whole entry): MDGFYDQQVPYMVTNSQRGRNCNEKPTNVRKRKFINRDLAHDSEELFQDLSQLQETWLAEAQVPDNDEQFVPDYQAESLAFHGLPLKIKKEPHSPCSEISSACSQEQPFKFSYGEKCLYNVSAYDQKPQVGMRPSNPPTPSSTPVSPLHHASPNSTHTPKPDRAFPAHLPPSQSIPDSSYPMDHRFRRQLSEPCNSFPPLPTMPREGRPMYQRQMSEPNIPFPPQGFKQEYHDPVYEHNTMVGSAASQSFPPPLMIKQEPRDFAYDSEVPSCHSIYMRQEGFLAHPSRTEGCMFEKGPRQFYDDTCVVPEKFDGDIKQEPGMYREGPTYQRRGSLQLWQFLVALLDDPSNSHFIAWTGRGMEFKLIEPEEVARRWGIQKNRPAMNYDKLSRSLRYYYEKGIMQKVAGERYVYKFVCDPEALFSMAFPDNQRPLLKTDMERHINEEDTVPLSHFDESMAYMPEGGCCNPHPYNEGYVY
In short: as §1

[11] = target: T6, ERF (Homo sapiens, UniProt P50548 1-548); conditions: protein: recombinant; tags: N-terminal GST; dsDNA, one strand shown
T6 sequence: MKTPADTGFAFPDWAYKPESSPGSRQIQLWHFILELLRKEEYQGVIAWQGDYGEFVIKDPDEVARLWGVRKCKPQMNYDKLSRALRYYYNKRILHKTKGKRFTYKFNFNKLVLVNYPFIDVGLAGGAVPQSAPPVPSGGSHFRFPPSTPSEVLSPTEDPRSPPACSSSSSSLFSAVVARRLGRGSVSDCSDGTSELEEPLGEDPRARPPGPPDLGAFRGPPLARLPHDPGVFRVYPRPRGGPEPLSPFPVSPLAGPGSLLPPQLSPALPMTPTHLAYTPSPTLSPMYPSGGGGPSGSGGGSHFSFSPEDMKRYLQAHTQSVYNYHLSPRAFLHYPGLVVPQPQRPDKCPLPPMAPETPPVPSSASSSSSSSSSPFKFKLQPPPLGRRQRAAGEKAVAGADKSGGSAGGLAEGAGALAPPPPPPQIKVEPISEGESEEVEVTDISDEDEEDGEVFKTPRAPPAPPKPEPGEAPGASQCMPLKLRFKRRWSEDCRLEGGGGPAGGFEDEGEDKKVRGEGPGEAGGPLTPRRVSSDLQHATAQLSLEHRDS
In short: as §1

[12] = target: T7, ETV3L (Homo sapiens, UniProt Q6ZN32 1-361); conditions: protein: recombinant; tags: N-terminal GST; dsDNA, one strand shown
T7 sequence: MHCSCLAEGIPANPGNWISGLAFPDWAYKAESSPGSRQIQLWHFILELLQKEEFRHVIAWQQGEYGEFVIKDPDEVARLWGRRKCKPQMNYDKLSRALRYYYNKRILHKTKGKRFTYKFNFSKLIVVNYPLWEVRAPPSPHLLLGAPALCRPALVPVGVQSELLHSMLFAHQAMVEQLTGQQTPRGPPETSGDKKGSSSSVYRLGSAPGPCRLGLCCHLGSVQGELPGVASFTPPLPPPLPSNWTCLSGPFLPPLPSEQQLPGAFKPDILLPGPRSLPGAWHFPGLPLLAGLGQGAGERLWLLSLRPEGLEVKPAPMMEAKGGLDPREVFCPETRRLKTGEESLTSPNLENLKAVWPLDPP
In short: as §1

[13] = target: T8, ETS2 (Homo sapiens, UniProt P15036 1-469); conditions: protein: recombinant; tags: N-terminal GST; dsDNA, one strand shown
T8 sequence: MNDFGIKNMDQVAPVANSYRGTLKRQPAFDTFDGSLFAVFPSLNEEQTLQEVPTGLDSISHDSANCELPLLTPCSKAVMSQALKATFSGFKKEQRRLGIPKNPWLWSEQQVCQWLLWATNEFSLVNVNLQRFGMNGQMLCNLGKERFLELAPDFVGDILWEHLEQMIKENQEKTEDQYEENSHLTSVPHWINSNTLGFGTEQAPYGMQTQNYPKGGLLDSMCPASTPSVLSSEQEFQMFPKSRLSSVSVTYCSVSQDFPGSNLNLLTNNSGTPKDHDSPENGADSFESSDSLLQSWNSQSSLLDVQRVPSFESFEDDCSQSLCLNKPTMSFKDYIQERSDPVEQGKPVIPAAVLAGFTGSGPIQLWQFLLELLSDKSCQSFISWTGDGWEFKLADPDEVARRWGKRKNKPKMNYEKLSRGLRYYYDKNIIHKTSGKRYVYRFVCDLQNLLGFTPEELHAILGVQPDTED
In short: as §1

[14] = target: T9, SPDEF (Homo sapiens, UniProt O95238 1-335); conditions: protein: recombinant; tags: N-terminal GST; dsDNA, one strand shown
T9 sequence: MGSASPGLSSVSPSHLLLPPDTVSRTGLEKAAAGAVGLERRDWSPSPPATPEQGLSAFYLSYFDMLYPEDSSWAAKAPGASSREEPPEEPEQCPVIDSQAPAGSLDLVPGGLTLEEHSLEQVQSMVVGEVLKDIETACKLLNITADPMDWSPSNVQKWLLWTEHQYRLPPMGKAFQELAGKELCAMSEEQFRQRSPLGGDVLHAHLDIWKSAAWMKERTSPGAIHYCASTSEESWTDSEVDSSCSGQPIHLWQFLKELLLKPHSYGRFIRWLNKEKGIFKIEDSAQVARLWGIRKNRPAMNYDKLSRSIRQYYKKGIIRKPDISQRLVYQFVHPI
In short: as §1

[15] = target: T10, ETV7 (Homo sapiens, UniProt Q9Y603 1-341); conditions: protein: recombinant; tags: N-terminal GST; dsDNA, one strand shown
T10 sequence: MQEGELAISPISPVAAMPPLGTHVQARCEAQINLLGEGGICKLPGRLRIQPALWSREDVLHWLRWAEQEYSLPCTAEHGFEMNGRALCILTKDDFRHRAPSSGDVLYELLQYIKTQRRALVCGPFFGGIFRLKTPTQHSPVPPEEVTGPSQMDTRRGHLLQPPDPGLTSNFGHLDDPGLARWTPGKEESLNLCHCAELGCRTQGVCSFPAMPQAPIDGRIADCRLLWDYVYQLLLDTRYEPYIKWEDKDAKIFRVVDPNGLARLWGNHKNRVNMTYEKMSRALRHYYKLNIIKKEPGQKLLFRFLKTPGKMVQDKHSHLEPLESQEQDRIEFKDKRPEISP
In short: as §1

[16] = target: T11, ELF5 (Homo sapiens, UniProt Q9UKW6-2 1-255); conditions: protein: recombinant; tags: N-terminal GST; dsDNA, one strand shown
T11 sequence: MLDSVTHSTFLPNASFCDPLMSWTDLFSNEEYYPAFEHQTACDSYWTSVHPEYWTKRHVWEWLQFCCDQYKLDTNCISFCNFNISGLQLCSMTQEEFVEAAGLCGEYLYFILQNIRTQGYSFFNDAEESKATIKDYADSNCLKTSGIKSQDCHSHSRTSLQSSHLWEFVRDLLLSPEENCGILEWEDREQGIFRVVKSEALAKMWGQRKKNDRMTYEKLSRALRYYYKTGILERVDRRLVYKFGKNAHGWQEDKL
In short: as §1

[17] = target: T12, ETV3 (Homo sapiens, UniProt P41162-2 1-143); conditions: protein: recombinant; tags: N-terminal GST; dsDNA, one strand shown
T12 sequence: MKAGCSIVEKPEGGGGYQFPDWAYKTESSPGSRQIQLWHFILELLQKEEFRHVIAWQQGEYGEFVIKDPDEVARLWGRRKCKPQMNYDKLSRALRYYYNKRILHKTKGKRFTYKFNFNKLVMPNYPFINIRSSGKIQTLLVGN
In short: as §1

[18] = target: ETV6 (Homo sapiens, UniProt P41212 1-452); conditions: protein: recombinant; tags: N-terminal GST; dsDNA, one strand shown
Chain of ETV6 (P41212 whole entry): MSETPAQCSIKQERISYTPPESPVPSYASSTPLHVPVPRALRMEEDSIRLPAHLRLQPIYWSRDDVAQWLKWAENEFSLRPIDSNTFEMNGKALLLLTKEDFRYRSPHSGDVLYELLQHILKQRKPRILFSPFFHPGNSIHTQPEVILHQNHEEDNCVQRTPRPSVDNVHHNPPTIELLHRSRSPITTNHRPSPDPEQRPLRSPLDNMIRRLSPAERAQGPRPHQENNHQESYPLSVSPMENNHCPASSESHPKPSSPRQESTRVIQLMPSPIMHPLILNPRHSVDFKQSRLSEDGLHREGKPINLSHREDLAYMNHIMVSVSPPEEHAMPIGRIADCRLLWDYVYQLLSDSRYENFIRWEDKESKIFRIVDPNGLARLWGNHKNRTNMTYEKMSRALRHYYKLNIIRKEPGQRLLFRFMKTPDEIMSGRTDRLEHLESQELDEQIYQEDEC
In short: as §1

Sequence: TCTGTT
- binding signal [1]: 1.29 fold enrichment (6-mer frequency, TF over GST control)
- binding signal [2]: 1.27 fold enrichment (6-mer frequency, TF over GST control)
- binding signal [3]: 1.43 fold enrichment (6-mer frequency, TF over GST control)
- binding signal [4]: 1.31 fold enrichment (6-mer frequency, TF over GST control)
- binding signal [5]: 1.39 fold enrichment (6-mer frequency, TF over GST control)
- binding signal [6]: 1.25 fold enrichment (6-mer frequency, TF over GST control)
- binding signal [7]: 1.3 fold enrichment (6-mer frequency, TF over GST control)
- binding signal [8]: 1.53 fold enrichment (6-mer frequency, TF over GST control)
- binding signal [9]: 1.27 fold enrichment (6-mer frequency, TF over GST control)
- binding signal [10]: 1.41 fold enrichment (6-mer frequency, TF over GST control)
- binding signal [11]: 1.43 fold enrichment (6-mer frequency, TF over GST control)
- binding signal [12]: 1.32 fold enrichment (6-mer frequency, TF over GST control)
- binding signal [13]: 1.48 fold enrichment (6-mer frequency, TF over GST control)
- binding signal [14]: 1.35 fold enrichment (6-mer frequency, TF over GST control)
- binding signal [15]: 1.46 fold enrichment (6-mer frequency, TF over GST control)
- binding signal [16]: 1.4 fold enrichment (6-mer frequency, TF over GST control)
- binding signal [17]: 1.25 fold enrichment (6-mer frequency, TF over GST control)
- binding signal [18]: 1.35 fold enrichment (6-mer frequency, TF over GST control)
